Structures can show the parent of a compound that is named as a salt.
Test system: MOLM14
Test: cell viability relative to vehicle control; higher = less cytotoxic
Conditions: 10 µM; SRSF2 genotype: SRSF2 P95H/wt
Summary of the method: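 Mutant clones made by CRISPR editing and their isogenic wild-type counterparts, from four leukaemia lines, were exposed to a single 10 µM dose of each library compound for 48 h. The supernatant was then removed and CellTiter-Glo luminescence was read. Viability was reported as percent of the on-plate vehicle control.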

Row | SMILES | cell viability [%]
1 | OC[C@H]1O[C@@](CO)(O[C@H]2O[C@H](CO)[C@@H](O)[C@H](O)[C@H]2O)[C@@H](O[C@H]2O[C@H](CO)[C@@H](O)[C@H](O)[C@H]2O)[C@@H]1O [D-(+)-Melezitose] | 98.5
2 | COc1ccc2c3c1O[C@H]1C[C@@H](O)C=C[C@@]31CCN(C)C2 [Galanthamine] | 97.9
3 | COc1cc(C(=O)O)ccc1O [Vanillic acid] | 102
4 | CN[C@H]1CC[C@@H](c2ccc(Cl)c(Cl)c2)c2ccccc21 [Sertraline HCl] | 32.7
5 | Clc1ccc(CSC(Cn2ccnc2)c2ccc(Cl)cc2Cl)cc1 (centres undefined) [Sulconazole Nitrate] | 45.7
6 | CC1(C)[C@@H](O)CC[C@]2(C)[C@H]3C(=O)C=C4[C@@H]5C[C@@](C)(C(=O)O)CC[C@]5(C)CC[C@@]4(C)[C@]3(C)CC[C@@H]12 [Enoxolone (Glycyrrhetin)] | 104
7 | C[C@H](N=C(NC#N)Nc1cccc2ncccc12)c1ccccc1 | 97.6
8 | CC(C)n1nc(-c2cc3cc(O)ccc3[nH]2)c2c(N)ncnc21 [Torkinib (PP242)] | 12.8
9 | CC1(C)O[C@@H]2C[C@H]3[C@@H]4CCC5=CC(=O)C=C[C@]5(C)[C@H]4[C@@H](O)C[C@]3(C)[C@]2(C(=O)CO)O1 [Desonide] | 106
10 | O=C(Nc1ccccc1)N1CCN(c2nc(-c3ccccc3)ns2)CC1 | 90.5
11 | O=C1C[C@@H](c2ccccc2)Oc2cc(O)cc(O)c21 [Pinocembrin] | 109
12 | CC1OC(OC2C(OC3CCC4(C)C(CCC5(C)C4CC=C4C6CC(C)(C)CCC6(C(=O)OC6OC(COC7OC(CO)C(O)C(O)C7O)C(O)C(O)C6O)CCC45C)C3(C)CO)OCC(O)C2O)C(O)C(OC2OC(CO)C(O)C(O)C2O)C1O (centres undefined) [Macranthoidin A] | 102
13 | Cc1ccc(Nc2c(F)cccc2Cl)c(CC(=O)O)c1 [Lumiracoxib (COX-189)] | 100
14 | CC(C)=CCC[C@](C)(O[C@@H]1O[C@H](CO)[C@@H](O)[C@H](O)[C@H]1O)[C@H]1CC[C@]2(C)[C@@H]1[C@H](O)C[C@@H]1[C@@]3(C)CC[C@H](O)C(C)(C)[C@@H]3CC[C@]12C [Ginsenoside CK] | 77.2
15 | CCCCCCCCCC(C)=O [Methylnonylketone] | 97.7
16 | COc1cc(O)c(C(=O)/C=C/c2ccccc2)c(OC)c1 [Flavokawain B] | 22.6
17 | c1ccc(CNc2nc(NCc3ccccc3)c3ccccc3n2)cc1 | 0.16
18 | Nc1nonc1C(=Nc1ccc(F)c(Cl)c1)NO | 93.8
19 | NC(=O)c1ccc[n+]([O-])c1 [Nicotinamide N-oxide] | 98.7
20 | CCCCNC(=O)NS(=O)(=O)c1ccc(C)cc1 [Tolbutamide] | 102

Row | SMILES | cell viability [%]
21 | O=C(CCN1CCN(C(=O)OCc2cc(Cl)cc(Cl)c2)CC1)c1ccc2[nH]c(=O)oc2c1 | 83.1
22 | CC1=NN(c2ccccc2)C(=O)C1 [Edaravone (MCI-186)] | 96.3
23 | CNC(=C[N+](=O)[O-])NCCSCc1csc(CN(C)C)n1 [Nizatidine] | 103
24 | CC1=C(/C=C/C(C)=C/C=C/C(C)=C/C=C/C=C(C)/C=C/C=C(C)/C=C/C2=C(C)C(=O)[C@@H](O)CC2(C)C)C(C)(C)C[C@H](O)C1=O [Astaxanthin] | 102
25 | O=C(O)c1cc(O)c2c(c1)[C@@H]([C@H]1c3cc(C(=O)O)cc(O)c3C(=O)c3c(O[C@@H]4O[C@H](CO)[C@@H](O)[C@H](O)[C@H]4O)cccc31)c1cccc(O[C@@H]3O[C@H](CO)[C@@H](O)[C@H](O)[C@H]3O)c1C2=O [Sennoside B] | 76.2
26 | c1ccc2[nH]c(-c3cscn3)nc2c1 [Thiabendazole] | 97.8
27 | CC1(C)S[C@@H]2[C@H](NC(=O)C(c3ccccc3)S(=O)(=O)O)C(=O)N2[C@H]1C(=O)O (some centres undefined) [Sulbenicillin Sodium] | 97.7
28 | COc1ccc(COc2ccc(Cc3cnc(N)nc3N)cc2OC)cc1 | 86.6
29 | CNC(=O)c1cnn(-c2nc(N)c3ncn([C@@H]4O[C@H](CO)[C@@H](O)[C@H]4O)c3n2)c1 [Regadenoson] | 103
30 | O=C1CCC(N2C(=O)c3ccccc3C2=O)C(=O)N1 (centres undefined) [Thalidomide] | 87.5
31 | C[C@@]1(C(=O)Nc2ccc(F)nc2)CCCN1c1nc(Nc2cc(C3CC3)n[nH]2)c2cccn2n1 | 7.43
32 | COc1cc(C(=O)NC2CCN(C)CC2)ccc1Nc1ncc2c(n1)N(C1CCCC1)CC(F)(F)C(=O)N2C | 15
33 | COc1nc2ccc(Br)cc2cc1[C@@H](c1ccccc1)[C@@](O)(CCN(C)C)c1cccc2ccccc12 [Bedaquiline] | 51.8
34 | CC(C)=CCC/C(C)=C/C=O [Citral] | 88.2
35 | O=C(/C=C/c1ccc(O)c(O)c1)c1ccc(O)cc1O [Butein] | 52.4
36 | COc1ccc(CCc2nc3cc(-c4c(C)noc4C)ccc3n2C[C@H](C)N2CCOCC2)cc1Cl | 47.4
37 | CC(O)c1cc(C(=O)N[C@@H](C)Cn2ccc(-c3ccc(C#N)c(Cl)c3)n2)n[nH]1 (some centres undefined) | 98.8
38 | Cc1cc(C)nc(SCC(=O)Nc2ncc(Cc3cccc4ccccc34)s2)n1 | 41.1
39 | COc1ccc(CCNCc2ccc(OCc3ccc(Cl)nc3)c(OC)c2)cc1OC | 91.9
